We go through 14 sequences from paper PMC4081100, “A DNA-binding-site landscape and regulatory network analysis for NAC transcription factors in Arabidopsis thaliana”.

Common to all, as to assay: universal protein binding microarray (PBM); transcription factors of Arabidopsis thaliana; high values mean tight binding
One assay has as its target T1, GST-ANAC019 NAC domain (Arabidopsis thaliana, UniProt Q9C932 14-162).
T1 sequence: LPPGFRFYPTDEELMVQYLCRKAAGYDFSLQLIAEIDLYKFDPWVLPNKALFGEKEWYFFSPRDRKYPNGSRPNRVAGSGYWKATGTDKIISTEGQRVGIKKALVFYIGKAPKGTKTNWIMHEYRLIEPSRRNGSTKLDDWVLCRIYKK
The following applies: protein: recombinant; tags: GST; chain copies: 2; dsDNA, one strand shown. A digest of the protocol: (§1)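 For zinc-finger proteins, zinc acetate was added while GST-tagged NAC-domain, full-length or DNA-binding-domain proteins were induced in cells. Purification used glutathione–Sepharose 4B, and quantification used A280 or anti-GST western blot. Custom all-10-mer Agilent 4 × 180K arrays, made double-stranded by primer extension, each received a protein at 200 to 500 nM final in duplicate. Scoring covered gapped and ungapped 8-mers, with binding given as the normalised enrichment score (E-score).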

The target of another assay is T2, GST-ANAC055(1-171) (Arabidopsis thaliana, UniProt Q9LDY8 1-171).
T2 sequence: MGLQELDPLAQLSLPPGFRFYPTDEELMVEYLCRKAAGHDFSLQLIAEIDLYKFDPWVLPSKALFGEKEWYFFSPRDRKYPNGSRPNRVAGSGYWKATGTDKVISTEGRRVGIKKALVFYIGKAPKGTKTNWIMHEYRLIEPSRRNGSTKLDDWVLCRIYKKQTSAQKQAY
The settings on record: protein: recombinant; tags: GST; chain copies: 2; dsDNA, one strand shown. A digest of the protocol: as §1

The target in a further assay is T3, GST-ATAF1 NAC domain (Arabidopsis thaliana, UniProt Q39013 7-158).
T3 sequence: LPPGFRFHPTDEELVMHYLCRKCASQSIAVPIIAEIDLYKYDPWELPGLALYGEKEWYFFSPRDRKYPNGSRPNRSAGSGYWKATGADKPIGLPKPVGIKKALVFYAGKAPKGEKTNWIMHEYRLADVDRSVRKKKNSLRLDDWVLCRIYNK
The following applies: protein: recombinant; tags: GST; chain copies: 2; dsDNA, one strand shown. The method in brief: as §1

The target in another assay is T4, GST-NAP(1-166) (Arabidopsis thaliana, UniProt O49255 1-166).
T4 sequence: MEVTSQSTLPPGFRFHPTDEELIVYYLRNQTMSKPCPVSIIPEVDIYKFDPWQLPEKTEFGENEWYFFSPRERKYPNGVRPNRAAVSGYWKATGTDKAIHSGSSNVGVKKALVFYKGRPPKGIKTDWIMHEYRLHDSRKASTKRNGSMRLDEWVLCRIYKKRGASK
The settings on record: protein: recombinant; tags: GST; chain copies: 2; dsDNA, one strand shown. The method in brief:
as §1

A further assay deals with T5, GST-NST2(1-184) (Arabidopsis thaliana, UniProt Q9M274 1-184).
T5 sequence: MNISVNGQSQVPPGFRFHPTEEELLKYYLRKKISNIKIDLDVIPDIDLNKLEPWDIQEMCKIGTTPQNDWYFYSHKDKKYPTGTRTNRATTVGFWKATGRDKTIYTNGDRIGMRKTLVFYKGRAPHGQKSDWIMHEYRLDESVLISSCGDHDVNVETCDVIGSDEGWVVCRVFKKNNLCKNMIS
The following applies: protein: recombinant; tags: GST; chain copies: 2; dsDNA, one strand shown. A digest of the protocol: as §1

The target in a further assay is T6, GST-VND3 NAC domain (Arabidopsis thaliana, UniProt Q9FH59 12-162).
T6 sequence: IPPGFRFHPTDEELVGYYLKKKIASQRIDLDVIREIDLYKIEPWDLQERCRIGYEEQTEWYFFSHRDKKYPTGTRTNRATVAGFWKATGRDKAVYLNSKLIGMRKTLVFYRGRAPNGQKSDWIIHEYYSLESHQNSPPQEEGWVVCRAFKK
The following applies: protein: recombinant; tags: GST; chain copies: 2; dsDNA, one strand shown. The method in brief: as §1

The target in another assay is T7, GST-VND7 NAC domain (Arabidopsis thaliana, UniProt Q9C8W9 9-158).
T7 sequence: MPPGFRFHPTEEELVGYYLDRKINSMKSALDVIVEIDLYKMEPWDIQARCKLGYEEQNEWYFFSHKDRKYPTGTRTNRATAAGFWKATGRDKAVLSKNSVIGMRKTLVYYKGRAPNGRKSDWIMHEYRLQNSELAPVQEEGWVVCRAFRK
The following applies: protein: recombinant; tags: GST; chain copies: 2; dsDNA, one strand shown. A digest of the protocol: as §1

The next assay has as its target GST-WRKY1(266-371) (Arabidopsis thaliana, UniProt Q9SI37 266-371). The settings on record: protein: recombinant; tags: GST; dsDNA, one strand shown. A digest of the protocol: as §1
Assay [1] deals with T8, GST-ANAC092(1-285) full length (Arabidopsis thaliana, UniProt Q9FKA0 1-285).
T8 sequence: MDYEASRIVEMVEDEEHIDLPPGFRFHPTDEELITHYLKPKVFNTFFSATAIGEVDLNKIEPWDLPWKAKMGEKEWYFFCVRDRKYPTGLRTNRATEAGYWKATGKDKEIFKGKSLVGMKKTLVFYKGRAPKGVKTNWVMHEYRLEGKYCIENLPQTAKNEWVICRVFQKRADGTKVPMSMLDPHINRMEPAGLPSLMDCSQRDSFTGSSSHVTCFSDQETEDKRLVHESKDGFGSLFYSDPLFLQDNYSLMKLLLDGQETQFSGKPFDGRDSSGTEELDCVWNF
The settings on record: protein: recombinant; tags: GST; chain copies: 2; dsDNA, one strand shown. A digest of the protocol:
as §1

For another assay, the target named is T9, GST-NTL8 NAC domain (Arabidopsis thaliana, UniProt Q9XIN7 14-156).
T9 sequence: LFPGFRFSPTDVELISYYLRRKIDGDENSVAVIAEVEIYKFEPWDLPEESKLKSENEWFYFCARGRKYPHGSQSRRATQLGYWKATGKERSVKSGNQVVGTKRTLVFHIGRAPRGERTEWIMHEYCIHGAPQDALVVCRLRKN
The following applies: protein: recombinant; tags: GST; chain copies: 2; dsDNA, one strand shown. A digest of the protocol:
as §1

The next assay has as its target T10, GST-ANAC092(1-176) (Arabidopsis thaliana, UniProt Q9FKA0 1-176).
T10 sequence: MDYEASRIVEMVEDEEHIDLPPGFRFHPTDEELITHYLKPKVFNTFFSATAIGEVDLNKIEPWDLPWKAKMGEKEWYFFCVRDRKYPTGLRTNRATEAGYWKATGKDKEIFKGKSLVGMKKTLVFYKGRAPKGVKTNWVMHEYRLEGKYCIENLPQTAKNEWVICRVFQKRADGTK
The settings on record: protein: recombinant; tags: GST; chain copies: 2; dsDNA, one strand shown. A digest of the protocol: as §1

For a further assay, the target named is GST-NTL6(1-168) (Arabidopsis thaliana, UniProt Q9SCK6 1-168). The following applies: protein: recombinant; tags: GST; chain copies: 2; dsDNA, one strand shown. A digest of the protocol: as §1
Chain of GST-NTL6(1-168) (Q9SCK6 1-168): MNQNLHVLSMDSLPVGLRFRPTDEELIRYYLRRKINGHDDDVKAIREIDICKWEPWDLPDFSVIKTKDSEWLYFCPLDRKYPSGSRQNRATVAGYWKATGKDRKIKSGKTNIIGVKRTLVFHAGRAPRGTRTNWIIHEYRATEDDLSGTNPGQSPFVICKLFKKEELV

Chain of GST-WRKY1(266-371) (Q9SI37 266-371): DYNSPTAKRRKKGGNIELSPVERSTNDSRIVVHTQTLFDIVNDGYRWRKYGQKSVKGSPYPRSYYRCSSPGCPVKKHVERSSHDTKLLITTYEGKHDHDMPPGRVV

For the sequence AAAGTCGT, the binding signal with GST-ANAC019 NAC domain was 0.29 E-score; in the assay with GST-ANAC055(1-171), 0.271 E-score; with GST-ATAF1 NAC domain, 0.258 E-score; with GST-NAP(1-166), 0.132 E-score; in the assay with GST-NST2(1-184) it was 0.13 E-score; with GST-VND3 NAC domain it was 0.145 E-score. Besides, the results for the binding signal with GST-VND7 NAC domain and with GST-WRKY1(266-371) were 0.176 E-score and 0.429 E-score, respectively.
As to TACAGTCA, the binding signal with GST-ANAC019 NAC domain was 0.109 E-score; with GST-ANAC055(1-171) it was 0.0559 E-score; with GST-ATAF1 NAC domain it was 0.107 E-score; in assay [1], 0.131 E-score; with GST-NTL8 NAC domain, 0.0899 E-score; with GST-VND3 NAC domain, 0.167 E-score. The binding signal with GST-VND7 NAC domain worked out at 0.0649 E-score; with GST-WRKY1(266-371), 0.404 E-score.
With GTTGGTCA, the binding signal with GST-ANAC055(1-171) amounted to 0.182 E-score; with GST-ATAF1 NAC domain, 0.131 E-score; with GST-NAP(1-166), 0.117 E-score; in the assay with GST-VND3 NAC domain, 0.0931 E-score; in the assay with GST-VND7 NAC domain, 0.0967 E-score; with GST-WRKY1(266-371) it was 0.448 E-score.
Consider ATAGTCAA, for which the binding signal was determined as 0.122 E-score with GST-ANAC055(1-171); 0.263 E-score in the assay with GST-ATAF1 NAC domain; 0.12 E-score in assay [1]; 0.0851 E-score with GST-NAP(1-166); 0.146 E-score with GST-NST2(1-184); 0.211 E-score in the assay with GST-VND3 NAC domain. Further, the binding signal with GST-VND7 NAC domain turned out to be 0.12 E-score; with GST-WRKY1(266-371), 0.473 E-score.
Consider ATATTGAC, for which the binding signal in the assay with GST-ATAF1 NAC domain was 0.167 E-score; in the assay with GST-NAP(1-166), 0.178 E-score; in the assay with GST-VND3 NAC domain, 0.169 E-score; in the assay with GST-VND7 NAC domain, 0.0695 E-score; in the assay with GST-WRKY1(266-371) it was 0.453 E-score.
For the sequence AATAGTCA, the binding signal with GST-ANAC055(1-171) was 0.0507 E-score; in the assay with GST-ATAF1 NAC domain, 0.061 E-score; in [1], 0.113 E-score; with GST-NST2(1-184), 0.0657 E-score; with GST-VND3 NAC domain, 0.178 E-score; with GST-VND7 NAC domain, 0.143 E-score. In addition, the binding signal in the assay with GST-WRKY1(266-371) worked out at 0.413 E-score.
As for CACGGCTC, the binding signal with GST-ANAC019 NAC domain was 0.42 E-score; with GST-ANAC055(1-171), 0.384 E-score; with GST-ATAF1 NAC domain, 0.336 E-score; in [1], 0.18 E-score; with GST-NAP(1-166), 0.3 E-score; with GST-VND3 NAC domain, 0.337 E-score. In the assay with GST-VND7 NAC domain, the binding signal turned out to be 0.377 E-score.
As to ATTGGTCA, the binding signal was found to be 0.0884 E-score with GST-ANAC092(1-176), 0.105 E-score in assay [1], 0.0748 E-score in the assay with GST-VND3 NAC domain and 0.454 E-score with GST-WRKY1(266-371).
Turning to AATGGTCA, the binding signal was 0.0526 E-score in the assay with GST-NTL6(1-168), 0.0734 E-score with GST-VND3 NAC domain and 0.434 E-score in the assay with GST-WRKY1(266-371).
Turning to TGACTAAA, the binding signal with GST-NTL6(1-168) was 0.0547 E-score; with GST-ANAC019 NAC domain, 0.0691 E-score; with GST-NST2(1-184), 0.111 E-score; with GST-VND3 NAC domain, 0.0682 E-score; with GST-VND7 NAC domain, 0.0902 E-score; in the assay with GST-WRKY1(266-371), 0.42 E-score.
For the sequence AAGTCTTC, the binding signal with GST-NTL6(1-168) was 0.204 E-score; with GST-ANAC019 NAC domain, 0.052 E-score; with GST-ANAC055(1-171), 0.0748 E-score; with GST-ATAF1 NAC domain, 0.0685 E-score; with GST-NTL8 NAC domain, 0.0771 E-score; in the assay with GST-VND3 NAC domain, 0.123 E-score. In addition, the binding signal was found to be 0.0783 E-score in the assay with GST-VND7 NAC domain and 0.429 E-score with GST-WRKY1(266-371).
Take CTATTGAC: the binding signal with GST-NTL6(1-168) came out at 0.075 E-score; in the assay with GST-ANAC055(1-171) it was 0.0817 E-score; with GST-ATAF1 NAC domain, 0.0721 E-score; with GST-NAP(1-166) it was 0.0658 E-score; with GST-VND3 NAC domain, 0.06 E-score; with GST-WRKY1(266-371), 0.451 E-score.
In the case of GTCAAATA, the binding signal in the assay with GST-NTL6(1-168) is 0.0593 E-score; with GST-ANAC055(1-171), 0.0664 E-score; with GST-ATAF1 NAC domain it was 0.141 E-score; in the assay with GST-NAP(1-166), 0.0873 E-score; in the assay with GST-VND3 NAC domain it was 0.0795 E-score; with GST-VND7 NAC domain it was 0.139 E-score. In addition, the binding signal with GST-WRKY1(266-371) came out at 0.461 E-score.
For the sequence AGAGTCAA, the binding signal in the assay with GST-ANAC019 NAC domain was 0.108 E-score; in the assay with GST-NST2(1-184) it was 0.0818 E-score; with GST-VND3 NAC domain it was 0.0953 E-score; with GST-VND7 NAC domain it was 0.0931 E-score; with GST-WRKY1(266-371), 0.48 E-score.
